# Results filed as inconclusive are left out. Activity calls are given as the source filed them. Cut-off read from the data, not from the text of the source, unless noted: active = inhibition above about 80%; inactive = the rest.
# Key:
# [1] = growth inhibition of DIPG glioma cells, dose response, cell-based, SU-DIPG-XIII, MIPE5.0, CellTiter-Glo, qHTS (AID 1347064; cut-off not given, nearly all actives have AC50 up to about 23 µM;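 for AC50: cells exposed to compound for 48 hours before the viability read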); details: SU-DIPG-XIII viability, CellTiter-Glo ATP luminescence
# [2] = SU-DIPG-XXV glioma cell viability, MIPE5.0 library, qHTS (AID 1347068; cut-off not given, nearly all actives have IC50 up to about 30 µM)
# [3] = LFS_MB_P medulloblastoma growth inhibition, cell-based, chromothripsis tumors, cisplatin or BGB combos (AID 1671449); details: LFS_MB_P medulloblastoma cells;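 note: cells exposed for 96 hours; 0% = vehicle DMSO and 100% = killing by high DMSO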
# [4] = HDN33 neuroblastoma growth inhibition, cell-based, chromothripsis tumors, cisplatin or BGB combos (AID 1671450); details: HDN33 neuroblastoma cells, stronger effect = higher value;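 note: cells exposed to compound for four days; 0% = vehicle DMSO and 100% = cell killing by high DMSO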
# [5] = ICB984 medulloblastoma cell growth inhibition, synergistic combos for chromothripsis tumors, cisplatin or BGB combos (AID 1671451; call rule not given here;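 note: cells exposed for 96 hours before readout; 0% = vehicle DMSO and 100% = killing by high DMSO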); details: ICB984 medulloblastoma cells, drug combinations, stronger effect = higher value
# [6] = LFS_MB_1R medulloblastoma cell growth inhibition, synergistic combos for chromothripsis tumors, cisplatin or BGB combos (AID 1671452); details: LFS_MB_1R medulloblastoma cells, stronger effect = higher value;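 note: cells exposed for 96 hours before readout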
# [7] = HTB85 osteosarcoma cell growth inhibition, synergistic combos for chromothripsis tumors, BGB or cisplatin IC20 combos (AID 1671453); details: HTB85 osteosarcoma cells, drug combinations, stronger effect = higher value;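 note: cells exposed for 96 hours before readout; 0% = vehicle DMSO and 100% = high DMSO killing control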
# [8] = CRL2098 osteosarcoma cell growth inhibition, synergistic combos for chromothripsis tumors, BGB or cisplatin IC20 combos (AID 1671454); details: CRL2098 osteosarcoma cells, drug combinations, stronger effect = higher value;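 note: cells exposed for 96 h before readout; 0% = vehicle DMSO and 100% = killing by high DMSO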
# [9] = HD-MB03 medulloblastoma cell growth inhibition, synergistic combos for chromothripsis tumors, BGB or cisplatin IC20 combos (AID 1671455; in the data active = inhibition above about 83%;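 note: 0% = vehicle DMSO and 100% = high DMSO as cytotoxic control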); details: HD-MB03 medulloblastoma cells, stronger effect = higher value
# [10] = UWB1.289 ovarian carcinoma cell growth inhibition, synergistic combos for chromothripsis tumors, BGB or cisplatin combos (AID 1671456); details: UWB1.289 ovarian carcinoma cells, stronger effect = higher value;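 note: cells exposed to compound for four days; 0% = vehicle DMSO and 100% = killing by high DMSO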
# [11] = LFS_MB_2R medulloblastoma cell growth inhibition, synergistic combos for chromothripsis tumors, cisplatin combos (AID 1671457); details: LFS_MB_2R medulloblastoma cells, stronger effect = higher value;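 note: cells exposed to compound for four days before readout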
# [12] = MDA-MB-436 breast carcinoma cell growth inhibition, synergistic combos for chromothripsis tumors, BGB or cisplatin combos (AID 1671458; call rule not given here;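 note: cells exposed for 96 hours; 0% = vehicle DMSO and 100% = killing by high DMSO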); details: MDA-MB-436 breast carcinoma growth inhibition, drug combinations, stronger effect = higher value
# [13] = UWB1.289_BRCA1 ovarian cancer growth, cell-based, BGB or cisplatin combinations (AID 1671459); details: UWB1.289 BRCA1 ovarian carcinoma, drug combinations, stronger effect = higher value
# [14] = human astrocyte viability loss, single and combined drugs, cytotoxicity control for chromothriptic childhood tumor combination screen, cell-based, BGB or cisplatin IC20 combos (AID 1671460); details: Human astrocytes, drug combinations, stronger effect = higher value;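 note: cells exposed to compounds for 96 hours before viability readout; 0% = vehicle and 100% = killing control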
# [15] = growth inhibition of BT084 medulloblastoma cells, cell-based, ICGC_MB145, cisplatin and BGB IC40 combos (AID 1671461); details: drug combinations, stronger effect = higher value;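 note: cells exposed to drugs for 96 hours; 0% = vehicle DMSO and 100% = high DMSO full killing control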
# [16] = growth inhibition of RCMB18 medulloblastoma cells, cell-based, cisplatin and BGB IC40 combos (AID 1671462); details: stronger effect = higher value;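 note: cells exposed to compound for four days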
# [17] = growth inhibition of CRL1545 osteosarcoma cells, cell-based, cisplatin and BGB IC20 combos (AID 1671464); details: stronger effect = higher value;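 note: cells exposed to compound for 96 hours before readout; 0% = vehicle DMSO and 100% = high DMSO killing control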
# [18] = viability loss in pontine glioma line – cell-based, SU-DIPG-XXV, MIPE5.0, CellTiter-Glo, qHTS, dose response (AID 1347065; cut-off not given, nearly all actives have AC50 up to about 26 µM;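 note: cells exposed to compound for 48 hours before ATP readout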); details: CellTiter-Glo ATP luminescence
# [19] = SU-DIPG-VI glioma cell viability, MIPE4.0 library, CellTiter-Glo luminescence, qHTS (AID 1347066; cut-off not given, nearly all actives have AC50 up to about 30 µM;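 note: cells exposed to compound for 48 hours before readout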); details: CellTiter-Glo ATP luminescence
# [20] = JHH-DIPG-1 glioma cell viability, MIPE5.0 library, CellTiter-Glo luminescence, qHTS (AID 1347067; cut-off not given, nearly all actives have AC50 up to about 26 µM;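 note: cells exposed to compound for 48 hours before readout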); details: JHH-DIPG-1 glioma viability, CellTiter-Glo ATP luminescence
# [21] = measured here: combination with BGB IC40, at 0.05 µM
# [22] = measured here: with BGB IC20 combination, at 0.5 µM
# [23] = measured here: with cisplatin IC20 combination, at 0.5 µM
# [24] = measured here: combination with cisplatin, at 0.5 µM
# [25] = measured here: combination with cisplatin, at 5 µM
smiles,measurement,setting,value
O=c1[nH]c([C@@H]2CCCN2)nc2c1oc1ccc(Cl)cc12,AC50,[1],20.9 µM (active)
same,outcome,[2],inactive
same,inhibition,"[3]; at 0.5 µM, stronger effect = higher value",-0.05% (inactive)
same,inhibition,"[3]; measured here: combination with BGB IC20, at 0.005 µM",-31.4%
same,inhibition,"[3]; measured here: combination with BGB IC40, at 0.005 µM",94.4%
same,inhibition,[3]; [21],-14%
same,inhibition,"[3]; measured here: combination with cisplatin, at 0.5 µM, stronger effect = higher value",64.5%
same,inhibition,"[3]; measured here: combination with cisplatin, at 5 µM, stronger effect = higher value",-16.4%
same,inhibition,"[4]; BGB combo, at 5 µM",1.11%
same,inhibition,[4]; at 0.5 µM,-21.3% (inactive)
same,inhibition,"[4]; cisplatin combo, at 5 µM",-6.62%
same,inhibition,[4]; [22],-15.4%
same,inhibition,[4]; [23],-18.8%
same,inhibition,"[4]; single agent, at 5 µM",3.38%
same,inhibition,"[5]; BGB IC20 combo, at 0.005 µM",-39.5%
same,inhibition,"[5]; BGB IC40 combo, at 0.005 µM",-26.9%
same,inhibition,"[5]; BGB IC40 combo, at 0.05 µM",-16.5%
same,inhibition,[5]; at 0.5 µM,-16.4% (inactive)
same,inhibition,"[5]; cisplatin combo, at 0.05 µM",-22.5%
same,inhibition,"[5]; cisplatin combo, at 0.5 µM",-15.6%
same,inhibition,"[5]; cisplatin combo, at 5 µM",4.34%
same,inhibition,"[5]; measured here: 5 uM single agent, at 5 µM",-19.5%
same,inhibition,[6]; at 0.5 µM,-31% (inactive)
same,inhibition,[6]; [21],-29.1%
same,inhibition,[6]; [24],-68.3%
same,inhibition,[6]; [25],-10.2%
same,inhibition,[7]; at 0.5 µM,-12.9% (inactive)
same,inhibition,"[7]; measured here: with BGB IC20, at 0.5 µM",-9.31%
same,inhibition,"[7]; measured here: with BGB IC20, at 5 µM",-19.7%
same,inhibition,"[7]; measured here: with cisplatin IC20, at 0.5 µM",-5.61%
same,inhibition,"[7]; measured here: with cisplatin IC20, at 5 µM",-2.34%
same,inhibition,"[7]; single agent, at 5 µM",-2.45%
same,inhibition,[8]; at 0.5 µM,-86.2% (inactive)
same,inhibition,"[8]; measured here: combination with BGB at IC20, at 0.5 µM",-77.4%
same,inhibition,"[8]; measured here: combination with cisplatin at IC20, at 0.5 µM",-117%
same,inhibition,[9]; at 0.5 µM,-12.2% (inactive)
same,inhibition,"[9]; measured here: combo with BGB at IC20, at 0.5 µM",-2.56%
same,inhibition,"[9]; measured here: combo with cisplatin at IC20, at 0.5 µM",-27.5%
same,inhibition,[10]; at 0.5 µM,-17.8% (inactive)
same,inhibition,"[10]; measured here: inhibition with BGB combination, at 0.05 µM",-12.3%
same,inhibition,"[10]; measured here: inhibition with cisplatin combination, at 0.05 µM",-25.4%
same,inhibition,[11]; at 0.5 µM,-16% (inactive)
same,inhibition,[11]; [24],-22.2%
same,inhibition,[11]; [25],-24.3%
same,inhibition,[12]; at 0.5 µM,-35% (inactive)
same,inhibition,"[12]; measured here: BGB combination, at 0.5 µM",-39.6%
same,inhibition,"[12]; measured here: BGB combination, at 5 µM",-62.1%
same,inhibition,"[12]; measured here: cisplatin combination, at 0.5 µM",-52.2%
same,inhibition,"[12]; measured here: cisplatin combination, at 5 µM",-71.9%
same,inhibition,"[13]; BGB combination, concentration series, at 5 µM",-4.02%
same,inhibition,[13]; at 0.5 µM,-15.4% (inactive)
same,inhibition,"[13]; cisplatin combination, concentration series, at 5 µM",-5.14%
same,inhibition,[14]; at 0.5 µM,1.64% (inactive)
same,inhibition,"[14]; measured here: combo with BGB IC20, at 0.5 µM",11.1%
same,inhibition,"[14]; measured here: combo with cisplatin IC20, at 0.5 µM",-0.305%
same,inhibition,[15]; at 0.5 µM,18.2% (inactive)
same,inhibition,"[15]; cisplatin combination, at 0.5 µM",0.765%
same,inhibition,"[15]; cisplatin combination, at 5 µM",-129%
same,inhibition,"[15]; measured here: BGB IC40 combination 0.05 uM, at 0.05 µM",-10.1%
same,inhibition,"[15]; single agent, at 5 µM",7.55%
same,inhibition,[16]; at 0.5 µM,-15.8% (inactive)
same,inhibition,"[16]; cisplatin combo, at 5 µM",-8.27%
same,inhibition,"[16]; measured here: BGB IC40 combination, at 0.05 µM",3.23%
same,inhibition,[16]; [24],-15.3%
same,inhibition,"[16]; single agent, at 5 µM",-12.8%
same,inhibition,[17]; at 0.5 µM,-44.6% (inactive)
same,inhibition,[17]; [22],-65.7%
same,inhibition,[17]; [23],-36.2%
same,inhibition,"[17]; single agent, at 0.05 µM",-56%
same,inhibition,"[17]; single agent, at 5 µM",-51.5%
CCc1cc(/C(C)=N/OCc2ccc(C3CCCCC3)c(C(F)(F)F)c2)ccc1CN1CC(C(=O)O)C1,AC50,[18],18.6 µM (active)
same,outcome,[19],inactive
C[C@@H]1C[C@H](N)C[C@H](c2ccncc2NC(=O)c2ccc(F)c(-c3c(F)cccc3F)n2)C1,AC50,[18],9.34 µM (active)
N#Cc1ccc(Cn2cncc2CN2CCN(c3cccc(Cl)c3)C(=O)C2)cc1,AC50,[18],9.34 µM (active)
CSC[C@H]1CN(Cc2c[nH]c3c(N)ncnc23)C[C@@H]1O,outcome,[1],inactive
same,outcome,[20],inactive
same,outcome,[2],inactive
CN1CCC(COc2cnc(-c3cccc(Cn4nc(-c5cccc(C#N)c5)ccc4=O)c3)nc2)CC1,AC50,[18],26.3 µM (active)
same,outcome,[19],inactive
same,AC50,[20],29.5 µM (active)
Cc1nn(Cc2ccccc2Cl)c(C)c1CN(C)CC(O)COc1ccc(Cl)cc1 (configuration not stated),AC50,[18],20.9 µM (active)
same,AC50,[20],23.5 µM (active)
